# HCMV inh: blocks human cytomegalovirus replication | HFF cells, HCMV-luciferase reporter, 72 h; stronger effect = lower value | activity change, negative = inhibition, % at 57.5 µM | 410,000 compounds, 4.5% hits | AID 1259415; in the data active means activity change below about -60%; inconclusive means no clear call, values can overlap the other calls; inactive means above about -39%; further: on the % scale 0 is the no-effect control and ±100 the full control effect
#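 Two compound doses tested in HFFs infected with HCMV-luciferase, MOI 1 PFU/cell, 72 h at 37C. Lysate luminescence read with OneGlo; data normalized against buffer-only and 10uM Salinomycin inhibitor controls.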
# Pf growth 96h: inhibits malaria parasite growth, 96 h; P. falciparum luciferase reporter growth, 96 h; Potency, µM (doses to about 28.7 µM), without a hit: at the top dose activity change, negative = inhibition, actives largely listed as inhibitors; 320,000 compounds, 6.9% hits; further: potency means the concentration at half of the fitted maximal effect; on the % scale 0 is the no-effect control and ±100 the full control effect
#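 Plates of compound plus infected erythrocytes (2% hematocrit, 0.05% parasitemia final) incubate 96 hours, 37 C, 5% CO2. Detection reagent added; reduced luminescence from the parasites' luciferase reporter flags inhibition.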
# Pf growth 48h: inhibits P. falciparum growth in the first generation, 48 h; 310,000 compounds, 5.9% hits; P. falciparum luciferase growth in erythrocytes, 48 h; Potency, µM (doses to about 28.7 µM), inactives show top-dose activity change, negative = inhibition, most hits filed as inhibitors; further: potency means the concentration at half of the fitted maximal effect; on the % scale 0 is the no-effect control and ±100 the full control effect
#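 Cell-based growth assay: transgenic P. falciparum expressing firefly luciferase, cultured in red cells within RPMI 1640 containing 0.5% w/v Albumax, 24 mM bicarbonate and gentamycin. A drop in luciferase activity indicates inhibition.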
# Shiga toxin inh: Shiga toxin inhibition; Vero cells, Shiga toxin protein synthesis inhibition reporter; inhibition, % at 38.7 µM; 290,000 compounds, 9.2% hits; AID 2315; in the data active means inhibition mostly above about 28%, no sharp cut-off; inactive means mostly below about 43%; further: 0% is about no effect
# Cycloheximide cs: affects cycloheximide protein synthesis inhibition readout, counter-screen; max response, %; 300,000 compounds, 12% hits; cell reporter, cycloheximide protein synthesis inhibition counterscreen; AID 2314; in the data active means max response mostly above about 13%, no sharp cut-off; inactive means mostly below about 14%; further: read at 38.3 µM for the half of the compounds with a filed dose; 0% is about no effect
# Active calls of the source: *; ? = inconclusive; · = not tested or not shown; [ ] = another dose, or the depositor's remark. In the library only some 20% were active in any assay of this set; here they are far more common. Unless noted, the call rests on the fitted dose curve; in most records, active means well fitted inhibition curve with a large enough effect; inconclusive means small, poorly fitted or top-dose-only effect, or another doubt; inactive means no such curve, though single readings can be large or run the other way.
SMILES,HCMV inh,Pf growth 96h,Pf growth 48h,Shiga toxin inh,Cycloheximide cs
COc1ccc(CNc2nc3ccccc3s2)cc1OC,63.4,?,105.9%,66.2*,44.7*
O=C(CCCC(=O)N(c1cccc(F)c1)C(C(=O)NC1CCCC1)c1ccc(O)cc1)Nc1ccccn1 (stereo unspecified),-1.2,-0.7%,?,-1.9,-2.2
COc1ccc(Cl)cc1NC(=O)NCCn1c(=O)oc2ccc(C)cc21,-22.4,·,·,·,·
CCCN1C(=O)c2ccccc2NC1c1ccc(O)c(OCC)c1 (stereo unspecified),-5.7,-3.9%,?,-6.5,-2.2
CC(C)C(=O)Nc1cccc(-c2cn3ccccc3n2)c1,-14.1,19.9%,33.9%,17.3,13.8*
O=C(CSc1nc2ccccc2[nH]1)N1CCCCC1,33.8,4.6%,117.7%,63.3*,47.4*
Cc1ccccc1NC(=O)NCCCN1CCCC1,33.4,2.33µM*,·,-9.2,-3.7
O=C(Nc1cccc(F)c1)c1ccc2c(c1)OCCO2,24.6,265.6%,245.8%,86.8*,43.4*
COc1ccc(-c2cc(C(=O)Nc3ccccc3SC)no2)cc1OC,-6.8,121.7%,30.2%,-8.5,-2.3
CC(=O)Nc1ccc(NS(=O)(=O)c2cc(-c3n[nH]c(=O)c4ccccc34)ccc2C)cc1,7.5,-10.3%,?,54.9,0.6
O=C(CSc1nnc(Cn2nnc(-c3ccccc3)n2)n1-c1ccccc1)Nc1ccc(F)cc1,10.3,·,9.28µM*,-8.2,0.2
Cc1ccsc1C(=O)N1CCN(c2ccccn2)CC1,-17.8,?,5.0%,·,-1.1
COC(=O)c1ccc(C(C(=O)NC2CCCCC2)N(Cc2ccc(F)cc2)C(=O)Cc2cccs2)cc1 (stereo unspecified),-27.7,?,11.7µM*,-5.8,-0.6
CCc1ccc(Nc2nnc(SCC(=O)NCCN3C(=O)CSC3=O)s2)cc1,30.8,?,23.5%,53.5*,40.5*
COc1ccccc1NC(=S)N(CCN1CCOCC1)Cc1ccccc1F,-60.7*,21.5%,0.0%,-6.3,-2.1
CCS(=O)(=O)c1ncc(N(Cc2ccco2)Cc2sccc2C)c(C(=O)Nc2ccc(C)cc2C)n1,-12.9,·,·,·,·
N/C(Cc1ccc(Cl)cc1Cl)=N\OC(=O)c1cccs1,14.4,1.8%,46.6%,51.8*,11.3
O=[N+]([O-])c1ccc(-n2nnnc2CN2CCOCC2)cc1,-8.7,6.57µM*,3.1%,-7.9,-3.3
Cc1cc(C)cc(NC(=O)Nc2ccc(-n3ccc(C(F)(F)F)n3)cc2)c1,6.9,?,11.7µM*,28.9,11.0
Cc1ccc2nc(-c3ccccc3)c(Cc3ccsc3)n2c1,29.5,·,·,·,·
CN(C)CCN1C(=O)C(O)=C(C(=O)c2cc3ccccc3o2)C1c1ccc(N(C)C)cc1 (stereo unspecified),42.1,9.28µM*,54.2%,14.1,10.0
CN1C(=O)CON=C1c1cccc2ccccc12,27.9,·,·,·,·
Cc1ccc(S(=O)(=O)Nc2ccc3c(c2)nc2n3CCN(Cc3ccccc3)C2)cc1,-16.4,?,?,35.9,-2.6
CCOC(=O)C1=C(N)n2c(s/c(=C/c3ccco3)c2=O)=C(C(=O)OC)C1c1ccco1 (stereo unspecified),-15.1,?,13.1µM*,11.2,14.5
C[C@H](NC(=O)[C@@H]1CSC2c3ccccc3C(=O)N21)C(=O)NCCc1ccc(F)cc1 (stereo partly specified),41.5,-28.4%,0.0%,18.2,8.1
SMILES,HCMV inh,Pf growth 96h,Pf growth 48h,Shiga toxin inh,Cycloheximide cs
O=C(NC(Cc1ccccc1)c1nc2ccccc2[nH]1)C1CC(=O)N(c2ccc3c(c2)OCCO3)C1 (stereo unspecified),76.7,2.94µM*,0.0%,22.7,12.6
CN1CCc2c(sc3nc(SCC(N)=O)n(-c4ccc(Cl)cc4)c(=O)c23)C1,?,?,28.8%[0.00184 µM],-4.2,-0.7
Cc1cc(Br)ccc1NC(=O)CNC(=O)Cc1ccc(S(=O)(=O)N2CCOCC2)s1,-19.3,?,-16.1%,·,·
Cc1c(OC(C)C(=O)NCCN2CCOCC2)ccc2c3c(c(=O)oc12)CCCC3 (stereo unspecified),?,?,-18.6%,-10.4,1.0
Cc1ccc(OCC(=O)N(Cc2cccc(F)c2)C2CCS(=O)(=O)C2)cc1 (stereo unspecified),?,10.4µM*,?,-3.6,-1.5
Cc1nc(-c2ccccc2)sc1-c1ccc(SCC(=O)NCc2ccccc2Cl)nn1,31.1,·,·,·,·
CC(Sc1nc(N)cc(N)n1)C(=O)NCCC1=CCCCC1 (stereo unspecified),-8.7,-20.7%,-3.4%,·,·
COC(=O)C[C@H]1C[C@@H]2c3cc(NC(=O)NC4CCCC4)ccc3O[C@@H]2[C@@H](CO)O1,16.8,·,·,·,·
Cc1ccc(N2C(=O)SC(N(CC(=O)O)c3cccc(C)c3)C2=O)cc1 (stereo unspecified),30.5,0.1%,44.3%,98.1*,43.6*
COCCNc1oc(-c2ccc(C)cc2)nc1C#N,142.6,?,114.4%,66.1,22.7*
Cn1ccnc1Sc1nc2ccccc2nc1NS(=O)(=O)c1ccccc1,32.3,?,?,102.5*,55.6*
CC(=O)c1c(C)[nH]c(C(=O)OCC(=O)NCCc2ccc(Cl)cc2)c1C,9.8,?,·,-22.9,-1.8
O=C(NCC(c1ccco1)N1CCc2ccccc21)c1ccccc1 (stereo unspecified),-16.1,?,?,·,·
CCOC(=O)c1cc2c(nc1NC(=S)Nc1ccccc1)CC(C)(C)OC2,34.2,10.4µM*,-12.7%,-9.1,-3.3
COc1ccccc1Nc1nc2ccccc2n1C,5.9,144.4%,149.9%,66.1*,30.5*
CC(=O)N(Cc1cccnc1)c1nc2c(C)cccc2s1,5.3,·,·,·,·
CCOc1ccc(C(=O)/C=C/c2cn(CN3CCN(C)CC3)c3ccccc23)cc1,1.6,?,0.1%,60.6*,30.6*
CN(C)c1ccc(C(=O)OCC(=O)N2CCCCCC2)cc1,67.3,119.6%,92.8%,105.9*,35.8*
Cc1noc(C)c1COc1ccc(C(=O)OCC(=O)OC(C)(C)C)cc1,-29.7,-23.7%,-8.8%,14.8,4.0
COc1ccc(C(=O)Nc2cc(C)nn2-c2cccc(F)c2)cc1,-35.3,?,9.3%,21.5,9.8
COc1ccc(/C=N/NC(=O)c2ccncc2)c(OC)c1,31.1,0.0%,-11.6%,19.6,4.7
COC(=O)Cc1ccc(N(Cc2ccccc2F)S(=O)(=O)c2ccc(Cl)cc2)cc1,4.9,40.8%,?,4.9,-3.4
Cc1noc(C)c1S(=O)(=O)N1CCN(c2ccccc2Cl)CC1,-21.9,14.7µM*,?,·,·
